Reference: PubChem BioAssay AID1159580 (chemical genetic matrix, 2015)
Where “and” joins values, the source holds several entries; their conditions need not be identical. Identical values can stand only once. Out of some 5,500 compounds screened, about 2,000 (36%) were called active. Roughly 18% stayed inconclusive and do not appear here. Cut-off read from the data, not from the text of the source: active = normalized growth mostly below about 0.91 (no sharp cut-off); inconclusive = no clear call, values can overlap the other calls; inactive = mostly above about 0.92. The list shows a part of the results.

Assay: chemical genetic growth profiling, strain panel (AID 1159580);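 note: tested at 20 µM; growth read once vehicle control cultures reached saturation at 30 °C; 1 = growth at the plate median or of vehicle wells; lower values mean less growth of the strain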
Details: S. cerevisiae deletion strains, growth OD

Measured: normalized growth

CCC(/C=C/[C@@H](C)[C@H]1CCC2C3CC=C4C[C@@H](O)CC[C@]4(C)C3CC[C@@]21C)C(C)C (some centres undefined)
inactive: locus YAL013W, strain DEP1, stronger effect = lower value 0.999 | locus YAL021C, strain ccr4, stronger effect = lower value 1.02 | locus YAL026C, strain drs2, stronger effect = lower value 0.935 | locus YAL030W, strain snc1, stronger effect = lower value 0.99 | locus YBL061C, strain skt5, stronger effect = lower value 0.997 | locus YBR009C, strain hhf1, stronger effect = lower value 0.972 | locus YBR021W, strain FUR4, stronger effect = lower value 1.04 | locus YBR023C, strain chs3, stronger effect = lower value 0.988 | locus YBR171W, strain sec66, stronger effect = lower value 0.985 | locus YBR229C, strain ROT2, stronger effect = lower value 0.993 | locus YBR231C, strain swc5, stronger effect = lower value 0.988 | locus YBR279W, strain paf1, stronger effect = lower value 0.994 | locus YCL011C, strain gbp2, stronger effect = lower value 0.968 | locus YCL016C, strain dcc1, stronger effect = lower value 1 | locus YCL029C, strain bik1, stronger effect = lower value 1 | locus YCL061C, strain MRC1, stronger effect = lower value 1.01 | locus YCL069W, strain vba3, stronger effect = lower value 0.99 | locus YCR088W, strain abp1, stronger effect = lower value 0.994 | locus YDL005C, strain med2, stronger effect = lower value 0.983 | locus YDL035C, strain GPR1, stronger effect = lower value 1.02 | locus YDL040C, strain nat1, stronger effect = lower value 0.987 | locus YDL074C, strain BRE1, stronger effect = lower value 0.992 | locus YDL101C, strain DUN1, stronger effect = lower value 1.01 | locus YDL185W, strain tfp1, stronger effect = lower value 0.986 | locus YDL192W, strain arf1, stronger effect = lower value 0.986 | locus YDR001C, strain nth1, stronger effect = lower value 0.991 | locus YDR069C, strain doa4, stronger effect = lower value 1.01 | locus YDR101C, strain arx1, stronger effect = lower value 0.987 | locus YDR137W, strain rgp1, stronger effect = lower value 0.931 | locus YDR150W, strain NUM1, stronger effect = lower value 1.02 | locus YDR159W, strain sac3, stronger effect = lower value 0.959 | locus YDR162C, strain NBP2, stronger effect = lower value 1.02 | locus YDR195W, strain ref2 0.963 | locus YDR297W, strain sur2, stronger effect = lower value 0.991 | locus YDR318W, strain mcm21, stronger effect = lower value 0.987 | locus YDR334W, strain swr1, stronger effect = lower value 0.988 | locus YDR335W, strain msn5, stronger effect = lower value 0.982 | locus YDR388W, stronger effect = lower value 0.989 | locus YDR392W, strain spt3, stronger effect = lower value 0.894 | locus YDR502C, strain sam2, stronger effect = lower value 0.992 | locus YEL003W, strain gim4, stronger effect = lower value 0.982 | locus YEL037C, strain rad23, stronger effect = lower value 0.976 | locus YEL061C, strain CIN8 (second series), stronger effect = lower value 0.979 | locus YEL061C, strain CIN8, stronger effect = lower value 0.999 | locus YER015W, strain faa2, stronger effect = lower value 1 | locus YER016W, strain bim1, stronger effect = lower value 0.979 | locus YER110C, stronger effect = lower value 0.995 | locus YER111C, strain swi4, stronger effect = lower value 0.99 | locus YER155C, strain BEM2 (second series), stronger effect = lower value 0.993 | locus YER155C, strain BEM2, stronger effect = lower value 0.986 | locus YER167W, strain BCK2, stronger effect = lower value 0.997 | locus YFR010W, strain ubp6, stronger effect = lower value 0.997 | locus YGL078C, strain dbp3, stronger effect = lower value 0.991 | locus YGL086W, strain mad1, stronger effect = lower value 1.02 | locus YGL167C, strain pmr1, stronger effect = lower value 0.975 | locus YGL173C, strain kem1, stronger effect = lower value 0.983 | locus YGL227W, strain vid30, stronger effect = lower value 0.985 | locus YGL240W, strain doc1, stronger effect = lower value 0.998 | locus YGL248W, strain PDE1, stronger effect = lower value 1 | locus YGL253W, strain hxk2, stronger effect = lower value 0.962 | locus YGR135W, strain pre9, stronger effect = lower value 0.989 | locus YGR252W, strain gcn5, stronger effect = lower value 0.971 | locus YHR013C, strain ard1, stronger effect = lower value 0.957 | locus YHR027C, strain rpn1, stronger effect = lower value 0.996 | locus YHR030C, strain SLT2, stronger effect = lower value 1 and 0.954 | locus YHR079C, strain IRE1 (second series), stronger effect = lower value 0.991 | locus YHR079C, strain IRE1, stronger effect = lower value 0.964 | locus YHR094C, strain hxt1, stronger effect = lower value 0.995 | locus YHR129C, strain ARP1, stronger effect = lower value 0.999 | locus YHR142W, strain chs7, stronger effect = lower value 1.02 | locus YHR200W, strain rpn10, stronger effect = lower value 0.981 | locus YIL066C, strain RNR3, stronger effect = lower value 1 | locus YIL073C, strain SPO22, stronger effect = lower value 1 | locus YIL125W, strain kgd1, stronger effect = lower value 1.02 | locus YIR030C, strain dcg1, stronger effect = lower value 1 | locus YJL092W, strain hpr5, stronger effect = lower value 0.998 | locus YJL095W, strain BCK1 (second series), stronger effect = lower value 0.997 | locus YJL095W, strain BCK1, stronger effect = lower value 1.01 and 0.976 | locus YJL115W, strain asf1, stronger effect = lower value 0.993 | locus YJL129C, strain trk1, stronger effect = lower value 1.01 | locus YJL134W, strain LCB3, stronger effect = lower value 0.997 | locus YJL154C, strain vps35, stronger effect = lower value 0.981 | locus YJL164C, strain tpk1, stronger effect = lower value 1 | locus YJL166W, strain qcr8, stronger effect = lower value 0.981 | locus YJL168C, strain set2, stronger effect = lower value 0.997 | locus YJL187C, strain SWE1 (second series), stronger effect = lower value 1 | locus YJL187C, strain SWE1, stronger effect = lower value 0.993 | locus YJR043C, strain POL32, stronger effect = lower value 1.04 | locus YJR066W, strain TOR1, stronger effect = lower value 0.929 | locus YKL009W, strain mrt4, stronger effect = lower value 1.02 | locus YKL068W, stronger effect = lower value 0.994 | locus YKL085W, strain MDH1 (second series), stronger effect = lower value 0.993 | locus YKL085W, strain MDH1, stronger effect = lower value 0.993 | locus YKL160W, strain elf1, stronger effect = lower value 1.04 | locus YKR001C, strain vps1, stronger effect = lower value 1.02 | locus YKR026C, strain gcn3, stronger effect = lower value 0.984 | locus YKR091W, strain srl3, stronger effect = lower value 0.99 | locus YLL001W, strain dnm1, stronger effect = lower value 1 | locus YLL026W, stronger effect = lower value 1.01 | locus YLL041C, strain sdh2, stronger effect = lower value 1 | locus YLR027C, strain aat2, stronger effect = lower value 0.984 | locus YLR039C, strain RIC1, stronger effect = lower value 0.964 | locus YLR058C, strain SHM2, stronger effect = lower value 0.998 | locus YLR102C, strain apc9, stronger effect = lower value 0.992 | locus YLR113W, strain HOG1, stronger effect = lower value 0.951 | locus YLR221C, strain rsa3, stronger effect = lower value 1 | locus YLR258W, strain gsy2, stronger effect = lower value 0.991 | locus YLR262C, strain YPT6 (second series), stronger effect = lower value 0.917 | locus YLR262C, strain YPT6, stronger effect = lower value 1.01 | locus YLR268W, strain sec22, stronger effect = lower value 0.987 | locus YLR320W, strain mms22, stronger effect = lower value 0.998 | locus YLR330W, strain CHS5, stronger effect = lower value 1 | locus YLR342W, strain FKS1 (second series), stronger effect = lower value 1.05 | locus YLR342W, strain FKS1, stronger effect = lower value 0.986 | locus YLR357W, strain rsc2, stronger effect = lower value 1.03 | locus YLR370C, strain arc18, stronger effect = lower value 0.988 | locus YLR371W, strain rom2, stronger effect = lower value 0.999 | locus YLR384C, strain iki3, stronger effect = lower value 0.982 | locus YLR418C, strain cdc73, stronger effect = lower value 1.03 | locus YML016C, strain PPZ1, stronger effect = lower value 0.991 | locus YML032C, strain rad52, stronger effect = lower value 0.994 | locus YML120C, strain ndi1, stronger effect = lower value 0.99 | locus YML124C, strain tub3, stronger effect = lower value 0.992 | locus YMR058W, strain fet3, stronger effect = lower value 0.984 | locus YMR078C, strain ctf18, stronger effect = lower value 0.987 | locus YMR125W, strain sto1, stronger effect = lower value 0.975 | locus YMR129W, stronger effect = lower value 1 | locus YMR205C, strain PFK2, stronger effect = lower value 0.981 | locus YMR223W, strain ubp8, stronger effect = lower value 0.974 | locus YMR231W, strain pep5, stronger effect = lower value 0.99 | locus YMR263W, strain SAP30, stronger effect = lower value 1.02 | locus YMR307W, strain GAS1, stronger effect = lower value 1.11 | locus YNL067W, strain RPL9B, stronger effect = lower value 1.02 | locus YNL071W, strain lat1, stronger effect = lower value 0.986 | locus YNL128W, strain TEP1, stronger effect = lower value 1 | locus YNL183C, strain NPR1, stronger effect = lower value 0.904 | locus YNL209W, strain ssb2, stronger effect = lower value 0.993 | locus YNL233W, strain BNI4, stronger effect = lower value 1.02 | locus YNL248C, strain rpa49, stronger effect = lower value 0.987 | locus YNL250W, strain rad50, stronger effect = lower value 0.991 | locus YNL271C, strain bni1, stronger effect = lower value 0.99 | locus YNL298W, strain CLA4, stronger effect = lower value 1 | locus YNL307C, strain MCK1, stronger effect = lower value 1.01 | locus YNL322C, strain KRE1 (second series), stronger effect = lower value 0.989 | locus YNL322C, strain KRE1, stronger effect = lower value 0.995 | locus YNR049C, strain mso1, stronger effect = lower value 0.979 | locus YNR052C, strain pop2, stronger effect = lower value 0.983 | locus YOL012C, strain htz1 1.17 | locus YOL147C, strain pex11, stronger effect = lower value 0.992 | locus YOR001W, strain rrp6, stronger effect = lower value 1.01 | locus YOR061W, strain CKA2, stronger effect = lower value 1 | locus YOR069W, strain VPS5, stronger effect = lower value 0.992 | locus YOR070C, strain gyp1, stronger effect = lower value 0.976 | locus YOR080W, strain dia2, stronger effect = lower value 0.989 | locus YOR083W, strain WHI5, stronger effect = lower value 1.05 | locus YOR106W, strain vam3, stronger effect = lower value 0.999 | locus YOR136W, strain idh2, stronger effect = lower value 0.995 | locus YOR144C, strain elg1, stronger effect = lower value 0.987 | locus YOR184W, strain ser1, stronger effect = lower value 1 | locus YOR231W, strain MKK1, stronger effect = lower value 0.984 | locus YOR265W, strain rbl2, stronger effect = lower value 0.989 | locus YOR270C, strain vph1, stronger effect = lower value 0.909 | locus YOR290C, strain snf2, stronger effect = lower value 0.921 | locus YOR316C, strain cot1, stronger effect = lower value 0.989 | locus YPL051W, strain arl3, stronger effect = lower value 1.01 | locus YPL078C, strain atp4, stronger effect = lower value 1.01 | locus YPL106C, strain sse1, stronger effect = lower value 0.996 | locus YPL240C, strain hsp82, stronger effect = lower value 1.02 | locus YPL256C, strain CLN2, stronger effect = lower value 0.962 | locus YPR119W, strain clb2, stronger effect = lower value 0.99 | locus YPR141C, strain kar3, stronger effect = lower value 0.994 | locus YPR163C, strain tif3, stronger effect = lower value 0.997 | locus YPR167C, strain met16, stronger effect = lower value 0.992 | strain wtn01, stronger effect = lower value 0.996
